Measurements as given in PubChem BioAssay AID1159580 (chemical genetic matrix, 2015).
The whole screen tested about 5,500 compounds, of which about 2,000 (36%) were called active. Another 18% or so got no clear call; they are omitted. Cut-off read from the data, not from the text of the source: active = normalized growth mostly below about 0.91 (no sharp cut-off); inconclusive = no clear call, values can overlap the other calls; inactive = mostly above about 0.92. This is one part of the list.

Experiment: chemical genetic growth profiling, strain panel (AID 1159580);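 note: tested at 20 µM; growth read once vehicle control cultures reached saturation at 30 °C; 1 = growth at the plate median or of vehicle wells; lower values mean less growth of the strain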
Conditions: growth OD

Measured: normalized growth

O=C1c2ccccc2C(=O)c2ccccc21
inactive: S. cerevisiae deletion strains, locus YJR075W, strain HOC1, hits give low values 0.956 | S. cerevisiae deletion strains, locus YKL009W, strain mrt4, hits give low values 0.933 | S. cerevisiae deletion strains, locus YKL068W, hits give low values 0.986 | S. cerevisiae deletion strains, locus YKL085W, strain MDH1 (second series), hits give low values 0.97 | S. cerevisiae deletion strains, locus YKL085W, strain MDH1, hits give low values 0.97 | S. cerevisiae deletion strains, locus YKL160W, strain elf1, hits give low values 0.986 | S. cerevisiae deletion strains, locus YKL190W, strain CNB1, hits give low values 0.98 | S. cerevisiae deletion strains, locus YKR001C, strain vps1, hits give low values 0.972 | S. cerevisiae deletion strains, locus YKR026C, strain gcn3, hits give low values 1 | S. cerevisiae deletion strains, locus YKR091W, strain srl3, hits give low values 1 | S. cerevisiae deletion strains, locus YLL001W, strain dnm1, hits give low values 1.01 | S. cerevisiae deletion strains, locus YLL026W, hits give low values 0.993 | S. cerevisiae deletion strains, locus YLL041C, strain sdh2, hits give low values 0.993 | S. cerevisiae deletion strains, locus YLR027C, strain aat2, hits give low values 0.999 | S. cerevisiae deletion strains, locus YLR039C, strain RIC1, hits give low values 0.765 | S. cerevisiae deletion strains, locus YLR058C, strain SHM2, hits give low values 0.988 | S. cerevisiae deletion strains, locus YLR102C, strain apc9, hits give low values 0.989 | S. cerevisiae deletion strains, locus YLR113W, strain HOG1, hits give low values 1.1 | S. cerevisiae deletion strains, locus YLR221C, strain rsa3, hits give low values 0.969 | S. cerevisiae deletion strains, locus YLR258W, strain gsy2, hits give low values 0.993 | S. cerevisiae deletion strains, locus YLR262C, strain YPT6 (second series), hits give low values 0.96 | S. cerevisiae deletion strains, locus YLR262C, strain YPT6, hits give low values 0.71 | S. cerevisiae deletion strains, locus YLR268W, strain sec22, hits give low values 0.974 | S. cerevisiae deletion strains, locus YLR320W, strain mms22, hits give low values 0.903 | S. cerevisiae deletion strains, locus YLR330W, strain CHS5, hits give low values 0.993 | S. cerevisiae deletion strains, locus YLR342W, strain FKS1 (second series), hits give low values 0.938 | S. cerevisiae deletion strains, locus YLR342W, strain FKS1, hits give low values 1.01 | S. cerevisiae deletion strains, locus YLR357W, strain rsc2, hits give low values 0.976 | S. cerevisiae deletion strains, locus YLR370C, strain arc18, hits give low values 0.994 | S. cerevisiae deletion strains, locus YLR371W, strain rom2, hits give low values 0.975 | S. cerevisiae deletion strains, locus YLR384C, strain iki3, hits give low values 0.994 | S. cerevisiae deletion strains, locus YLR418C, strain cdc73, hits give low values 1.01 | S. cerevisiae deletion strains, locus YML016C, strain PPZ1, hits give low values 0.992 | S. cerevisiae deletion strains, locus YML032C, strain rad52, hits give low values 0.976 | S. cerevisiae deletion strains, locus YML120C, strain ndi1, hits give low values 1.01 | S. cerevisiae deletion strains, locus YML124C, strain tub3, hits give low values 0.989 | S. cerevisiae deletion strains, locus YMR058W, strain fet3, hits give low values 0.948 | S. cerevisiae deletion strains, locus YMR078C, strain ctf18, hits give low values 0.995 | S. cerevisiae deletion strains, locus YMR125W, strain sto1, hits give low values 1.08 | S. cerevisiae deletion strains, locus YMR129W, hits give low values 0.996 | S. cerevisiae deletion strains, locus YMR205C, strain PFK2, hits give low values 1.03 | S. cerevisiae deletion strains, locus YMR223W, strain ubp8, hits give low values 0.963 | S. cerevisiae deletion strains, locus YMR231W, strain pep5, hits give low values 0.998 | S. cerevisiae deletion strains, locus YMR263W, strain SAP30, hits give low values 0.97 | S. cerevisiae deletion strains, locus YMR307W, strain GAS1, hits give low values 0.804 | S. cerevisiae deletion strains, locus YNL067W, strain RPL9B, hits give low values 0.964 | S. cerevisiae deletion strains, locus YNL071W, strain lat1, hits give low values 0.955 | S. cerevisiae deletion strains, locus YNL128W, strain TEP1, hits give low values 0.946 | S. cerevisiae deletion strains, locus YNL153C, strain GIM3, hits give low values 1 | S. cerevisiae deletion strains, locus YNL183C, strain NPR1, hits give low values 0.961 | S. cerevisiae deletion strains, locus YNL209W, strain ssb2, hits give low values 0.978 | S. cerevisiae deletion strains, locus YNL233W, strain BNI4, hits give low values 0.995 | S. cerevisiae deletion strains, locus YNL250W, strain rad50, hits give low values 0.974 | S. cerevisiae deletion strains, locus YNL271C, strain bni1, hits give low values 0.978 | S. cerevisiae deletion strains, locus YNL298W, strain CLA4, hits give low values 0.975 | S. cerevisiae deletion strains, locus YNL307C, strain MCK1, hits give low values 0.971 | S. cerevisiae deletion strains, locus YNL322C, strain KRE1 (second series), hits give low values 1.03 | S. cerevisiae deletion strains, locus YNL322C, strain KRE1, hits give low values 0.987 | S. cerevisiae deletion strains, locus YNR049C, strain mso1, hits give low values 0.995 | S. cerevisiae deletion strains, locus YNR052C, strain pop2, hits give low values 0.99 | S. cerevisiae deletion strains, locus YOL006C, strain TOP1, hits give low values 0.97 | S. cerevisiae deletion strains, locus YOL012C, strain htz1 0.796 | S. cerevisiae deletion strains, locus YOL147C, strain pex11, hits give low values 1.01 | S. cerevisiae deletion strains, locus YOR001W, strain rrp6, hits give low values 0.991 | S. cerevisiae deletion strains, locus YOR061W, strain CKA2, hits give low values 0.988 | S. cerevisiae deletion strains, locus YOR069W, strain VPS5, hits give low values 1.01 | S. cerevisiae deletion strains, locus YOR070C, strain gyp1, hits give low values 0.996 | S. cerevisiae deletion strains, locus YOR080W, strain dia2, hits give low values 1.01 | S. cerevisiae deletion strains, locus YOR083W, strain WHI5, hits give low values 0.963 | S. cerevisiae deletion strains, locus YOR106W, strain vam3, hits give low values 0.945 | S. cerevisiae deletion strains, locus YOR136W, strain idh2, hits give low values 0.985 | S. cerevisiae deletion strains, locus YOR144C, strain elg1, hits give low values 0.992 | S. cerevisiae deletion strains, locus YOR184W, strain ser1, hits give low values 0.942 | S. cerevisiae deletion strains, locus YOR231W, strain MKK1, hits give low values 1.02 | S. cerevisiae deletion strains, locus YOR265W, strain rbl2, hits give low values 0.993 | S. cerevisiae deletion strains, locus YOR270C, strain vph1, hits give low values 0.804 | S. cerevisiae deletion strains, locus YOR290C, strain snf2, hits give low values 0.973 | S. cerevisiae deletion strains, locus YOR316C, strain cot1, hits give low values 0.996 | S. cerevisiae deletion strains, locus YPL051W, strain arl3, hits give low values 0.926 | S. cerevisiae deletion strains, locus YPL055C, strain LGE1, hits give low values 0.9 | S. cerevisiae deletion strains, locus YPL078C, strain atp4, hits give low values 0.96 | S. cerevisiae deletion strains, locus YPL106C, strain sse1, hits give low values 0.954 | S. cerevisiae deletion strains, locus YPL240C, strain hsp82, hits give low values 0.995 | S. cerevisiae deletion strains, locus YPL241C, strain CIN2, hits give low values 0.953 | S. cerevisiae deletion strains, locus YPL256C, strain CLN2, hits give low values 1.08 | S. cerevisiae deletion strains, locus YPR119W, strain clb2, hits give low values 0.996 | S. cerevisiae deletion strains, locus YPR141C, strain kar3, hits give low values 0.99 | S. cerevisiae deletion strains, locus YPR163C, strain tif3, hits give low values 0.996 | S. cerevisiae deletion strains, locus YPR167C, strain met16, hits give low values 1 | S. cerevisiae deletion strains, strain wtn01, hits give low values 0.988 | S. cerevisiae strains, strain wild type, hits give low values 0.995
active: S. cerevisiae deletion strains, locus YNL248C, strain rpa49, hits give low values 0.837
